Assay results reported in paper PMC12820563, “FoxP3 forms a head-to-head dimer in vivo and stabilizes its multimerization on adjacent microsatellites”.
In all, about 16,000 sequences were measured (“rpm ratio (pull-down/input)”: median about 0.5, highest 2% from about 5.5 on). Many of the other results were omitted from the sample, so the highest values are more common in it than they were.

Target: T1, MBP-FoxP3dN (Mus musculus, UniProt Q99JB6 188-423)
T1 sequence: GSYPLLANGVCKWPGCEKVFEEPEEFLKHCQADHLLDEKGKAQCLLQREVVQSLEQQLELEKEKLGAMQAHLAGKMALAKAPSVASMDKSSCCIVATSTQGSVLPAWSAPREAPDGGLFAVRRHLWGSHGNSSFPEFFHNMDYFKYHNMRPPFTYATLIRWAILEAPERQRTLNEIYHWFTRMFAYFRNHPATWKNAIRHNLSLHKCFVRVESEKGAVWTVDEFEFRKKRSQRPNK
Experiment: PD-seq (MBP pull-down with sequencing); 20 mM Tris-HCl pH 7.5, 100 mM NaCl, 1.5 mM MgCl2, 0.4 uM protein, 0.1 uM dsDNA library, 30 min, room temperature, amylose pull-down; high values mean tight binding
Conditions: protein: recombinant; tags: His6-MBP; chain copies: 2; dsDNA, one strand shown
How it was run: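 Binding is given as reads-per-million enrichment, pull-down over input, with replicates pooled. The bait was an N-terminus-lacking mouse FoxP3 or FoxP1 fragment with a His6-MBP tag, expressed in E. coli and used at 0.4 µM with 0.1 µM Klenow-filled degenerate double-stranded DNA library for 30 min at room temperature in Tris pH 7.5 buffer with NaCl and MgCl2. Amylose resin pull-down with three washes was followed by proteinase K release, PCR barcoding and Illumina sequencing.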

| Sequence | binding signal |
| --- | --- |
| GATGATTGTTCTCCCAGCTGATGAATTACCACGCTCGAGTAAACAAATTTTCCTAATCTTTCTGTTCAAGCGCCATCTAC | 0.466 RPM ratio (pull-down/input) |
| GATGATTGTTCTCCCAGCTGATGAATTTGCTTTATCGAGTAAACAAATTTTCCTAATCTTTCTGTTCAAGCGCCATCTAC | 3.94 RPM ratio (pull-down/input) |
| GATGATTGTTCTCCCAGCTGATGAATTCCGATTGTCGAGTAAACAAATTTTCCTAATCTTTCTGTTCAAGCGCCATCTAC | 1.93 RPM ratio (pull-down/input) |
| GATGATTGTTCTCCCAGCTGATGAATTTTTTATCTCGAGTAAACAAATTTTCCTAATCTTTCTGTTCAAGCGCCATCTAC | 0.243 RPM ratio (pull-down/input) |
| GATGATTGTTCTCCCAGCTGATGAATTGGACGACTCGAGTAAACAAATTTTCCTAATCTTTCTGTTCAAGCGCCATCTAC | 0.259 RPM ratio (pull-down/input) |
| GATGATTGTTCTCCCAGCTGATGAATTTTGCTACTCGAGTAAACAAATTTTCCTAATCTTTCTGTTCAAGCGCCATCTAC | 2.59 RPM ratio (pull-down/input) |
| GATGATTGTTCTCCCAGCTGATGAATTCTCTTGCTCGAGTAAACAAATTTTCCTAATCTTTCTGTTCAAGCGCCATCTAC | 0.273 RPM ratio (pull-down/input) |
| GATGATTGTTCTCCCAGCTGATGAATTTAGCGGATCGAGTAAACAAATTTTCCTAATCTTTCTGTTCAAGCGCCATCTAC | 0.292 RPM ratio (pull-down/input) |
| GATGATTGTTCTCCCAGCTGATGAATTTTGATGTTCGAGTAAACAAATTTTCCTAATCTTTCTGTTCAAGCGCCATCTAC | 3.91 RPM ratio (pull-down/input) |
| GATGATTGTTCTCCCAGCTGATGAATTATTATTATCGAGTAAACAAATTTTCCTAATCTTTCTGTTCAAGCGCCATCTAC | 1.99 RPM ratio (pull-down/input) |
| GATGATTGTTCTCCCAGCTGATGAATTCGCCTCCTCGAGTAAACAAATTTTCCTAATCTTTCTGTTCAAGCGCCATCTAC | 2.15 RPM ratio (pull-down/input) |
| GATGATTGTTCTCCCAGCTGATGAATTGCCTCCATCGAGTAAACAAATTTTCCTAATCTTTCTGTTCAAGCGCCATCTAC | 1.28 RPM ratio (pull-down/input) |
| GATGATTGTTCTCCCAGCTGATGAATTTTTTATATCGAGTAAACAAATTTTCCTAATCTTTCTGTTCAAGCGCCATCTAC | 0.31 RPM ratio (pull-down/input) |
| GATGATTGTTCTCCCAGCTGATGAATTCGTGTATTCGAGTAAACAAATTTTCCTAATCTTTCTGTTCAAGCGCCATCTAC | 2.95 RPM ratio (pull-down/input) |
| GATGATTGTTCTCCCAGCTGATGAATTAGTAGGGTCGAGTAAACAAATTTTCCTAATCTTTCTGTTCAAGCGCCATCTAC | 1.4 RPM ratio (pull-down/input) |
| GATGATTGTTCTCCCAGCTGATGAATTGTCATCCTCGAGTAAACAAATTTTCCTAATCTTTCTGTTCAAGCGCCATCTAC | 0.941 RPM ratio (pull-down/input) |

| Sequence | binding signal |
| --- | --- |
| GATGATTGTTCTCCCAGCTGATGAATTGGCGACGTCGAGTAAACAAATTTTCCTAATCTTTCTGTTCAAGCGCCATCTAC | 0.41 RPM ratio (pull-down/input) |
| GATGATTGTTCTCCCAGCTGATGAATTTATTGTGTCGAGTAAACAAATTTTCCTAATCTTTCTGTTCAAGCGCCATCTAC | 6.95 RPM ratio (pull-down/input) |
| GATGATTGTTCTCCCAGCTGATGAATTGCATTTCTCGAGTAAACAAATTTTCCTAATCTTTCTGTTCAAGCGCCATCTAC | 2.75 RPM ratio (pull-down/input) |
| GATGATTGTTCTCCCAGCTGATGAATTTTGCCTCTCGAGTAAACAAATTTTCCTAATCTTTCTGTTCAAGCGCCATCTAC | 5.78 RPM ratio (pull-down/input) |
| GATGATTGTTCTCCCAGCTGATGAATTGGAACCGTCGAGTAAACAAATTTTCCTAATCTTTCTGTTCAAGCGCCATCTAC | 0.224 RPM ratio (pull-down/input) |
| GATGATTGTTCTCCCAGCTGATGAATTCTATGTGTCGAGTAAACAAATTTTCCTAATCTTTCTGTTCAAGCGCCATCTAC | 1.96 RPM ratio (pull-down/input) |
| GATGATTGTTCTCCCAGCTGATGAATTCAAAACCTCGAGTAAACAAATTTTCCTAATCTTTCTGTTCAAGCGCCATCTAC | 0.276 RPM ratio (pull-down/input) |
| GATGATTGTTCTCCCAGCTGATGAATTAGAAGGATCGAGTAAACAAATTTTCCTAATCTTTCTGTTCAAGCGCCATCTAC | 0.225 RPM ratio (pull-down/input) |
| GATGATTGTTCTCCCAGCTGATGAATTGTTTGTTTCGAGTAAACAAATTTTCCTAATCTTTCTGTTCAAGCGCCATCTAC | 7.87 RPM ratio (pull-down/input) |
| GATGATTGTTCTCCCAGCTGATGAATTTTGTTTATCGAGTAAACAAATTTTCCTAATCTTTCTGTTCAAGCGCCATCTAC | 7.19 RPM ratio (pull-down/input) |
| GATGATTGTTCTCCCAGCTGATGAATTAAGGGAGTCGAGTAAACAAATTTTCCTAATCTTTCTGTTCAAGCGCCATCTAC | 0.249 RPM ratio (pull-down/input) |
| GATGATTGTTCTCCCAGCTGATGAATTTGTTGCTTCGAGTAAACAAATTTTCCTAATCTTTCTGTTCAAGCGCCATCTAC | 6.86 RPM ratio (pull-down/input) |
| GATGATTGTTCTCCCAGCTGATGAATTGTATTCCTCGAGTAAACAAATTTTCCTAATCTTTCTGTTCAAGCGCCATCTAC | 1.97 RPM ratio (pull-down/input) |
| GATGATTGTTCTCCCAGCTGATGAATTCCCGCCTTCGAGTAAACAAATTTTCCTAATCTTTCTGTTCAAGCGCCATCTAC | 2.93 RPM ratio (pull-down/input) |
| GATGATTGTTCTCCCAGCTGATGAATTAGAATGTTCGAGTAAACAAATTTTCCTAATCTTTCTGTTCAAGCGCCATCTAC | 0.671 RPM ratio (pull-down/input) |
| GATGATTGTTCTCCCAGCTGATGAATTAATGCATTCGAGTAAACAAATTTTCCTAATCTTTCTGTTCAAGCGCCATCTAC | 6.89 RPM ratio (pull-down/input) |
